The full list was thinned out, with hits kept by preference.
KDM5B inh: KDM5B demethylase inhibition | Q9UGL1 | KDM5B demethylase, FDH-coupled NADH fluorescence (FDH is formaldehyde dehydrogenase) | Potency, µM (top dose mostly 57.7 µM), usual class: inhibitors | 220,000 tested, 2.6% active | AID 1347165; active = well fitted inhibition curve with a large enough effect; also: 0% is about no effect; nearly all actives have a fitted effect of over 70% in size
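Coupled FDH/NAD⁺ fluorescence readout. KDM5BΔAP 200 nM final; compound titration, 10 min RT preincubation; substrate mix 12.5 µM H3K4me3, 25 µM 2-OG, 50 µM Fe(II), 100 µM ascorbate, 0.25 mM NAD⁺, 0.25 U/mL FDH; ΔRFU over 30 min.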
Starred values were filed as active, the others as inactive. Potency is read from the fitted curve at half-maximal effect.

Screening CN(C)C(=O)C1CN(C(=O)CCc2ncc(-c3ccc(F)cc3)o2)c2ccccc2O1 (configuration not stated) returned KDM5B inh inactive.
Screening Cc1ccc(C(=O)N2CCCC(n3cc(-c4nc(C(C)C)no4)nn3)C2)cc1C (configuration not stated) returned KDM5B inh inactive.
For CSC(=Nc1cccc([N+](=O)[O-])c1)SC the results were KDM5B inh inactive.
For CCc1cccc(NC(=O)c2nc3ccccc3nc2N2CCCC2)c1 the results were KDM5B inh inactive.
For CCOCCOC1CCN(C(=O)COc2ccccc2)CC1 the results were KDM5B inh inactive.
`CCCc1nc(C(=O)NCC2CCN(Cc3ccc(C)o3)CC2)cs1` gave KDM5B inh inactive.
Screening Cc1ccc(/C=N/Nc2ccnc3cc(Cl)ccc23)s1 returned KDM5B inh inactive.
`O=C(NCc1ccccn1)C1CCCN(c2nc3ncccc3o2)C1` (configuration not stated) gave KDM5B inh 35.5µM*.
O=C(NCCc1ccccn1)c1ccc2ccccc2c1 was read as KDM5B inh inactive.
O=C(N[C@@H]1CCOC[C@H]1OCCO)c1cccc(-c2ccco2)c1 was read as KDM5B inh 28.2µM*.
`O=C(c1ccccc1F)N1CCC2(CC1)CC(=O)N(c1ccccc1)c1ccccc1O2` gave KDM5B inh inactive.
For O=C(NCC1CCCO1)c1ccccc1-c1nc(-c2ccccc2)no1 (configuration not stated) the results were KDM5B inh inactive.
CC(Sc1n[nH]c(-c2ccccc2)n1)C(=O)Nc1cccc(C(F)(F)F)c1 (configuration not stated) was read as KDM5B inh inactive.
Screening COCCNc1ncc(-c2cccc(NC(C)=O)c2)c2c1OCC2 returned KDM5B inh 39.8µM*.
For CNS(=O)(=O)c1ccc(NCCc2ccc(S(N)(=O)=O)s2)c([N+](=O)[O-])c1 the results were KDM5B inh inactive.
For CC1(c2noc(-c3ccccn3)n2)CCN(C(=O)CCc2nc3ccc(Cl)cc3[nH]2)CC1 the results were KDM5B inh inactive.
`COc1ccccc1C1CNC(=O)c2nc(-c3cc(C(C)(C)C)[nH]n3)[nH]c2C1` (configuration not stated) gave KDM5B inh inactive.
`CCc1nc2ccc(C(=O)NCc3cccs3)cc2nc1CC` gave KDM5B inh inactive.
Screening CCCn1nc(C(=O)OCC(=O)N(CC)Cc2ccccc2)c2ccccc2c1=O returned KDM5B inh inactive.
Screening COc1cc(F)ccc1-c1cnc2n[nH]c(-c3ccc4c(c3)OCO4)c2n1 returned KDM5B inh inactive.
Cc1ccccc1N(C)C1CN(Cc2ccc(C(F)(F)F)cc2)C1 was read as KDM5B inh inactive.
For CC(=O)Nc1nc2c(C)cc(NS(=O)(=O)Cc3ccccc3)cc2s1 the results were KDM5B inh inactive.
COc1ccc(-c2noc(CC3CCN(C(=O)Cc4cccc(C)c4)CC3)n2)cc1 was read as KDM5B inh inactive.
Cc1nc(COc2ccc(C(=O)Nc3ccccc3N3CCOCC3)cc2)cs1 was read as KDM5B inh inactive.
Screening CC(NC(=O)COc1ccc(C#N)cc1)C12CC3CC(CC(C3)C1)C2 (configuration not stated) returned KDM5B inh inactive.
For Cc1ncnc(N2CCC(N3CCCC(C(=O)NCc4ccccn4)C3)CC2)c1C (configuration not stated) the results were KDM5B inh inactive.
Screening CNC(=O)c1cnn2ncccc12 returned KDM5B inh 31.6µM*.
`C[S+](=O)([O-])c1ccc(-c2nc(C(=O)NC3CC3)n3ccccc23)cc1` gave KDM5B inh inactive.
`O=C(Cn1ccc2ccc(Cl)cc21)Nc1ccc2c(c1)OCCO2` gave KDM5B inh inactive.
Cc1nccc(N2CCN(C(=O)N3CCOCC3)CC(C(=O)O)C2)n1 (configuration not stated) was read as KDM5B inh inactive.
For CN1CC(=O)N(C2CCCNC2)Cc2c1ncnc2N1CCc2ccccc2C1 (configuration not stated) the results were KDM5B inh 50.1µM*.
CC(C)(O)CCC(O)[C@](C)(O)C1CC[C@@]2(O)C3=C/C(=N\O)[C@@H]4C[C@@H](O)[C@@H](O)C[C@]4(C)C3CC[C@]12C (some centres not stated) was read as KDM5B inh inactive.
Screening O=C(NCCc1ccncc1)C1CN(C(=O)Cc2ccccc2Cl)CC12CCOCC2 (configuration not stated) returned KDM5B inh inactive.
For O=C(O)C1CCN(C(=O)CSc2nnc(-c3ccccc3F)n2C2CCCC2)CC1 the results were KDM5B inh inactive.
Screening COc1cccc(C(=O)N2CCc3nc(C)nc(-c4ccc(O)cc4)c3C2)c1 returned KDM5B inh inactive.
For Cc1ccc(NC(=O)NCc2nc3ccccc3n2C)cc1 the results were KDM5B inh inactive.

Screens (PubChem BioAssay)
